Common to all, as to test: NCI-60 one-dose screen, 48 h (100 = growth as untreated, 0 = no growth, -100 = all killed)
Holding throughout (conditions): 10 µM unless noted

Assay [1] concerns HCT-15 colon.
For assay [2], the system named is HT29 colon.
The subject of assay [3] is SNB-75 CNS.
Assay [4] concerns SNB-19 CNS.
For assay [5], the system named is PC-3 prostate.
The subject of assay [6] is SK-MEL-5 melanoma.
The subject of assay [7] is UACC-62 melanoma.
The test system of assay [8] is LOX IMVI melanoma.
The test system of assay [9] is SK-MEL-28 melanoma.

The structures appear in SMILES notation. Compounds without any hit were thinned out: in the full panel of roughly 83,000, 20% have a hit.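 Percent growth is the endpoint: 0 to 100 indicates growth inhibition (40 means 60% inhibition), 0 means no net growth, and negative values indicate cell death.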 A number with no mark means an inactive call. Active and inactive are the calls of the source. Rule for the calls: active = growth percent below 10; inactive = the rest.

For the compound `CC(=O)OCC(=O)C1CCC=CC1OC(C)=O` (centres undefined), the growth was 103% in assay [1]; 107% in assay [2]; 80.9% in assay [3]; 93.5% in [4]; 105% in assay [5]; 97.7% in assay [6]. Besides, the values for the growth in [7], in [8] and in assay [9] were 95.4%, 96.1% and 108%, respectively.

As to `Oc1ccccc1/C=N/Nc1ccc2ccccc2n1`, the growth was 25.2% in assay [1]; 48.9% in assay [2]; 31.9% in assay [3]; 67.6% in assay [4]; 57.3% in assay [5]; 51.3% in assay [6]. The values for the growth in [7], in [8] and in [9] were 40.6%, 42.3% and 74.1%, respectively.

Consider `C#Cc1nc(Nc2cc(C)[nH]n2)c2ccccc2n1`, for which the growth in [1] is -25.6% (active); in assay [2] it was -30.1% (active); in assay [3], -88.9% (active); in [4], 13.3%; in assay [5], -42.1% (active); in assay [6] it was -84.9% (active). For the same compound, the growth in [7] was -81.5% (active); in [8] it was -74.8% (active); in assay [9], -58.5% (active).

In the case of `O=C(N/N=C/c1ccc(O)cc1O)c1cccnc1`, the growth in assay [1] is 30.7%; in assay [2] it was 46.1%; in [3], 37.7%; in assay [4], 70.5%; in assay [5], 53.2%; in assay [6], 39.3%. Moreover, the values for the growth in assay [7], in assay [8] and in assay [9] were 34.2%, 21.8% and 50.4%, respectively.

As to `CC(=O)Oc1cc2cnc3c4cc(OC(C)=O)c(OC(C)=O)cc4ccc3c2cc1OC(C)=O`, the growth in [1] is 25.1%; in assay [2], 17.4%; in assay [3], -5.27% (active); in [4] it was 33.9%; in assay [5] it was 21.6%; in assay [6] it was 13.1%. Further, the values for the growth in assay [7], in assay [8] and in [9] were -22% (active), 10.6% and 42.7%, respectively.

As for `CCN(CC)CCCC(C)N/C(=C1\C(=O)NC(=O)\C1=C(/NC(C)CCCN(CC)CC)c1cccc(OC)c1)c1cccc(OC)c1` (centres undefined), the growth in [1] is 5.33% (active); in assay [2] it was -54.8% (active); in assay [3] it was 30.5%; in assay [4] it was 23.6%; in assay [5], -3.13% (active); in assay [6], -91% (active). Also, the values for the growth in assay [7], in assay [8] and in assay [9] were -14.7% (active), -68.5% (active) and -83% (active), respectively.

Regarding `CCOC(=O)C(=Cc1ccccc1F)C(=O)OCC`, the growth is 86.9% in assay [1]; 103% in [2]; 83.4% in [3]; 104% in assay [4]; 87.6% in assay [5]; 92.8% in [6]. Further, the figures for the growth in assay [7], in [8] and in assay [9] were 94.9%, 86.4% and 104%, respectively.

For the compound `CCCCCCCCOC(=O)CC[C@@H](C)[C@H]1CC[C@H]2[C@@H]3[C@H](OC(=O)CCN)C[C@@H]4C[C@H](OC(=O)CCN)CC[C@]4(C)[C@H]3C[C@H](OC(=O)CCN)[C@]12C`, the growth in assay [1] was 102%; in assay [2], 39.6%; in assay [3] it was 63.9%; in assay [4], 116%; in [5], 87.3%; in assay [6] it was 97%. The growth in assay [7] was 104%; in [8], 63.2%; in assay [9] it was 58.4%.

As for `O=c1c2cccc3c(Nc4c(F)cccc4F)ccc(c32)c2nc3ccccc3n12`, the growth in assay [1] is 75.5%; in assay [2] it was 93.4%; in assay [3], 80%; in [4] it was 103%; in assay [5] it was 84.5%; in assay [6] it was 81.8%. For the same compound, the growth in [7] is 86.9%; in assay [8], 86.9%; in assay [9] it was 109%.

Regarding `CN1CCN(c2ccc3nc(-c4ccc5nc(-c6ccc(OCCC(C)(C)C)cc6)[nH]c5c4)[nH]c3c2)CC1`, the growth is 56.3% in assay [1]; -82.3% (active) in assay [2]; 90.1% in assay [3]; -67.6% (active) in [4]; -72.6% (active) in [5]; 80.2% in assay [6]. In addition, the growth in [7] was 88.1%; in assay [8] it was -73.7% (active); in assay [9], -59.2% (active).

Take `Cc1csc2ccc(Cl)cc12`: the growth in assay [1] is 95.6%; in [2], 102%; in assay [3] it was 69.7%; in [4] it was 99.2%; in [5], 96.8%; in assay [6], 107%. The growth in [7] is 96.2%; in assay [8] it was 103%; in assay [9], 104%.

Regarding `CC1=N/C(=C\c2cccc(Br)c2)C(=O)O1`, the growth in assay [1] is 104%; in assay [2] it was 108%; in assay [3], 97.7%; in assay [4], 105%; in [5], 101%; in [6], 100%. For the same compound, the growth is 104% in [7], 100% in assay [8] and 114% in assay [9].

For the compound `O=C1C(Cl)=C(Cl)C(=O)c2c1nc1n2CCCC1`, the growth in assay [1] was 103%; in [2], 99.7%; in assay [3], 126%; in assay [4] it was 96.4%; in assay [5] it was 88.5%; in [6] it was 98.8%. Besides, the growth in [7] is 93.7%; in assay [8], 85.8%; in assay [9], 113%.

In the case of `COc1cc(OC)c(/C=C/c2cc[n+](C)c3ccccc23)c(OC)c1`, the growth in assay [1] is 90.9%; in [2] it was 0.813% (active); in [3], -13.8% (active); in [4], 26.4%; in assay [5], 16.5%; in [6], -47.2% (active). In addition, the growth is 12.7% in assay [7], -74.2% (active) in [8] and 24.8% in assay [9].

As for `O=C1Nc2ccccc2/C1=C/C(=N/c1nnc(-c2ccccc2)s1)c1ccccc1`, the growth in assay [1] is 19.8%; in assay [2] it was -36.3% (active); in assay [3], 78.7%; in [4], 103%; in assay [5], 78.4%; in [6] it was 93.9%. The growth was 71.5% in assay [7], -86.3% (active) in [8] and 86.4% in [9].

`Cc1nn(-c2ccccc2)c2nc(C)n(-c3ccc(Br)cc3)c(=O)c12`: the growth in assay [1] was 17.4%; in assay [2] it was -15.7% (active); in assay [3], -6.84% (active); in [4], 47.5%; in assay [5] it was 26.4%; in [6], 5.34% (active). The figures for the growth in [7], in assay [8] and in [9] were 38.7%, 45.6% and 69.3%, respectively.

Regarding `COC(=O)[C@H](C(C)C)n1c(=O)c2cc(OC)c(OC)cc2c2cnc3[nH]ccc3c21`, the growth is 41.3% in assay [1]; 45.5% in [2]; 13.2% in [3]; 77.7% in assay [4]; 29.2% in [5]; 58.8% in assay [6]. Further, the growth is 22.3% in [7], 28.2% in assay [8] and 62.2% in assay [9].

With `CCOC(=O)C(CC)n1c(=O)c2cc(OC)c(OC)cc2c2cnc3[nH]ccc3c21` (centres undefined), the growth in [1] was 75%; in assay [2] it was 76.9%; in assay [3] it was 45.3%; in assay [4], 90.8%; in [5] it was 57.1%; in [6], 80.9%. Further, the growth is 63.2% in [7], 44.8% in assay [8] and 90.7% in [9].

On to `CCC(C)[C@@H]1NC(=O)[C@@H]2CCCN2C(=O)[C@H](Cc2ccccc2)NC(=O)[C@@H]2CCCN2C(=O)[C@H](Cc2ccccc2)NC(=O)[C@@H]2CCCN2C(=O)[C@H](Cc2ccccc2)NC1=O` (some centres undefined), for which the growth in assay [1] was 103%; in assay [2] it was 113%; in assay [3], 76.7%; in assay [4], 103%; in [5] it was 90.7%; in assay [6], 100%. Further, the growth was 99.9% in assay [7], 103% in assay [8] and 95% in assay [9].

`COc1ccc(/C=C2\N=C3Sc4cc(Cl)ccc4C(=O)N3C2=O)cc1`: the growth in assay [1] is 102%; in assay [2], 104%; in assay [3], 76.8%; in assay [4], 101%; in [5] it was 85.5%; in assay [6], 99.8%. Also, the values for the growth in assay [7], in assay [8] and in assay [9] were 98%, 98.8% and 103%, respectively.

Regarding `CC[C@H](Nc1nc(N)nc(C)c1C#N)c1nc2cccc(NCc3ccc(C(=O)NO)cc3)c2c(=O)n1-c1ccccc1`, the growth in assay [1] was 38.7%; in [2], 3.55% (active); in assay [3], 14.3%; in [4], 7.28% (active); in [5], 5.79% (active); in [6] it was -13.2% (active). The growth in assay [7] was -28.6% (active); in [8], -52.6% (active); in [9] it was -0.295% (active).

As to `C[C@H](CCC(=O)O)[C@H]1CC[C@H]2[C@@H]3CC[C@@H]4/C(=C\c5ccco5)C(=O)/C(=C\c5ccco5)C[C@]4(C)[C@H]3CC[C@]12C`, the growth in [1] was 28.5%; in [2], 59.6%; in assay [3] it was 101%; in assay [4], 79%; in [5], 52.6%; in assay [6], 47.4%. In addition, the growth in assay [7] is 17.2%; in [8], 31.6%; in assay [9] it was 44.3%.

Take `N=S(=O)(NC(=O)c1ccc(Cl)cc1Cl)c1ccc(Br)s1` (centres undefined): the growth is 82.4% in assay [1]; 111% in [2]; 108% in assay [3]; 85.5% in assay [4]; 102% in [5]; 94.7% in [6]. Further, the growth in assay [7] was 112%; in assay [8] it was 98.1%; in assay [9] it was 111%.

Regarding `CC(=O)OCC1OC(OC2=C(CC=C(Cl)Cl)C(=O)c3ccccc3C2=O)C(OC(C)=O)C(OC(C)=O)C1OC(C)=O` (centres undefined), the growth was 56.9% in assay [1]; 90.8% in assay [2]; 71.1% in [3]; 99.3% in assay [4]; 47.4% in assay [5]; 66.3% in assay [6]. Further, the growth in assay [7] is 86.1%; in assay [8], 39.9%; in assay [9] it was 91.4%.

Turning to `COc1ccc(-c2nn(-c3ccccc3)cc2/C=C2\SC(=O)NC2=O)cc1`, the growth in assay [1] is 89.4%; in assay [2], 114%; in assay [3], 66.3%; in assay [4], 89.2%; in [5] it was 99.6%; in [6], 83.1%. The growth is 89.2% in assay [7], 59% in assay [8] and 112% in assay [9].

`Cl/C(=N\Nc1ccccc1)c1ccccc1`: the growth was 93.4% in [1]; 103% in assay [2]; 67.4% in [3]; 100% in assay [4]; 78% in assay [5]; 93.8% in assay [6]. The growth is 78.2% in [7], 97% in assay [8] and 101% in assay [9].

For the origin of these results see PubChem BioAssay (NCI).
